Assay results published in the supplement of paper PMC12669032.
Several values for one entry are separate records, joined by “and”; a condition that tells them apart may be missing. Equal entries are not always repeated. Values without a mark were called inactive.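 Rule for the calls: active = AUC reduced over 20% with Padj below 0.05 in at least 2 of 3 replicates; inactive = otherwise.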

System: Akkermansia muciniphila
Assay: growth AUC relative to DMSO control (median of replicates) (fraction); higher = more growth (less inhibition), active = hit call of the paper
Details: 20 µM; 24 h
In short: (§1)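 Three biological replicates, each grown on a separate day, were combined as a median for every value. In each, a gut bacterial monoculture in mGAM started at OD600 0.05 and grew anaerobically at 37 °C with 20 µM compound (1% DMSO), with OD600 read hourly over 24 h. Area under the growth curve was normalised against the plate median of solvent-only wells, or against row and column medians on the industrial chemical plate, after the minimum OD was set to 0.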

| SMILES | growth AUC |
| --- | --- |
| CCC(C)(CC)c1cc(NC(=O)c2c(OC)cccc2OC)on1 | 1.05 |
| CNC(=O)Oc1cc(C)c(SC)c(C)c1 | 1.07 |
| COC(=O)C(C)(Cl)Cl | 0.86 |
| Cc1cc(Cl)ccc1N=CN(C)C | 1.01 |
| Nc1cc(Cl)cc(Cl)c1 | 1.1 |
| CCCCCCCCCc1ccc(O)cc1 | 1.02 |
| COc1c(Cl)ccc(Cl)c1Cl | 1.02 |
| CC(C)(C)c1cc([N+](=O)[O-])cc([N+](=O)[O-])c1O | 0.623 |

System: Bacteroides caccae
Assay: as above
Details: 20 µM; 24 h
In short: as §1

| SMILES | growth AUC |
| --- | --- |
| COP(N)(=O)SC (stereo unspecified) | 1.01 |
| COc1cc(OC)n2nc(S(=O)(=O)Nc3c(Cl)ccc(C)c3Cl)nc2n1 | 0.98 |
| CC(C)N(C(=O)SCC(Cl)=C(Cl)Cl)C(C)C | 1 |
| O=S(=O)(c1ccc(O)cc1)c1ccc(O)cc1 | 0.97 |
| CN(C)NC(=O)CCC(=O)O | 1 |
| CCN(CC)c1nc(C)cc(OP(=S)(OC)OC)n1 | 0.979 |
| Clc1cccc(Cl)c1Cl | 1.04 |
| CCN(CC)C(=S)[S-].O.O.O.[Na+] | 0.981 |
| C#CCC1=C(C)C(OC(=O)C2C(C=C(C)C)C2(C)C)CC1=O (stereo unspecified) | 0.892 |
| CCOc1ccccc1OS(=O)(=O)NC(=O)Nc1nc(OC)cc(OC)n1 | 1.05 |
| CNC(=O)Oc1cc(C)cc(C(C)C)c1 | 0.969 |
| CCCCN(CC)c1c([N+](=O)[O-])cc(C(F)(F)F)cc1[N+](=O)[O-] | 1 |
| O=C(O)CCl | 0.966 |
| CC[C@H](C)[C@H]1O[C@]2(C=C[C@@H]1C)C[C@@H]1C[C@@H](C/C=C(\C)[C@@H](O[C@H]3C[C@H](OC)[C@@H](O[C@H]4C[C@H](OC)[C@@H](NC)[C@H](C)O4)[C@H](C)O3)[C@@H](C)/C=C/C=C3\CO[C@@H]4[C@H](O)C(C)=C[C@@H](C(=O)O1)[C@]34O)O2.O=C(O)c1ccccc1 | 0.0357 (active) |
| CON(C)C(=O)Nc1ccc(Cl)c(Cl)c1 | 1.05 |
| CCCCOC(=O)[C@@H](C)Oc1ccc(Oc2ccc(C#N)cc2F)cc1 | 0.973 |
| Clc1cc(Cl)c(Cl)c(Cl)c1 | 0.971 |
| CN(C)C(=O)Nc1cccc(C(F)(F)F)c1 | 0.97 |
| CN(C)C(=O)Nc1cccc(OC(=O)NC(C)(C)C)c1 | 0.771 |
| CCOP(=O)(NC(C)C)Oc1ccc(SC)c(C)c1 (stereo unspecified) | 0.974 |

| SMILES | growth AUC |
| --- | --- |
| ClCC(Br)CBr (stereo unspecified) | 1.04 |
| O=[N+]([O-])c1c(Cl)c(Cl)cc(Cl)c1Cl | 0.973 |
| CCS(=O)c1c(C#N)nn(-c2c(Cl)cc(C(F)(F)F)cc2Cl)c1N (stereo unspecified) | 1.04 |
| CNC(=O)Oc1cccc2c1OC(C)(C)C2O (stereo unspecified) | 1.01 |
| CCOP(=O)(SC(C)CC)N1CCSC1=O (stereo unspecified) | 1.02 |
| CCOP(=O)(OCC)ON1C(=O)c2cccc3cccc(c23)C1=O | 0.856 |
| O=C(O)C(F)(F)C(F)(F)C(F)(F)C(F)(F)C(F)(F)C(F)(F)F | 1.03 |
| O=S1OC[C@@H]2[C@H](CO1)[C@]1(Cl)C(Cl)=C(Cl)[C@@]2(Cl)C1(Cl)Cl (stereo partly specified) | 0.96 and 1.01 |
| O=C(O)c1ccccc1C(=O)Nc1cccc2ccccc12 | 1.04 |
| CCCCN(CCCC)SN(C)C(=O)Oc1cccc2c1OC(C)(C)C2 | 1.02 |
| C[n+]1ccc(-c2cc[n+](C)cc2)cc1.O.[Cl-].[Cl-] | 0.846 |
| CCC(C)(CC)c1cc(NC(=O)c2c(OC)cccc2OC)on1 | 1.01 |
| CNC(=O)Oc1cc(C)c(SC)c(C)c1 | 0.934 |
| COC(=O)C(C)(Cl)Cl | 0.984 |
| Cc1cc(Cl)ccc1N=CN(C)C | 1.01 |
| Nc1cc(Cl)cc(Cl)c1 | 0.895 |
| CCCCCCCCCc1ccc(O)cc1 | 1.03 |
| COc1c(Cl)ccc(Cl)c1Cl | 0.971 |
| CC(C)(C)c1cc([N+](=O)[O-])cc([N+](=O)[O-])c1O | 0.973 |

System: Bacteroides clarus
Assay: as above
Details: 20 µM; 24 h
In short: as §1

| SMILES | growth AUC |
| --- | --- |
| COP(N)(=O)SC (stereo unspecified) | 1.04 |
| COc1cc(OC)n2nc(S(=O)(=O)Nc3c(Cl)ccc(C)c3Cl)nc2n1 | 0.962 |
| CC(C)N(C(=O)SCC(Cl)=C(Cl)Cl)C(C)C | 1.02 |
| O=S(=O)(c1ccc(O)cc1)c1ccc(O)cc1 | 1 |
| CN(C)NC(=O)CCC(=O)O | 1.01 |
| CCN(CC)c1nc(C)cc(OP(=S)(OC)OC)n1 | 0.974 |
| Clc1cccc(Cl)c1Cl | 0.992 |
| CCN(CC)C(=S)[S-].O.O.O.[Na+] | 1.01 |
| C#CCC1=C(C)C(OC(=O)C2C(C=C(C)C)C2(C)C)CC1=O (stereo unspecified) | 1.04 |
| CCOc1ccccc1OS(=O)(=O)NC(=O)Nc1nc(OC)cc(OC)n1 | 0.972 |
| CNC(=O)Oc1cc(C)cc(C(C)C)c1 | 0.982 |
| CCCCN(CC)c1c([N+](=O)[O-])cc(C(F)(F)F)cc1[N+](=O)[O-] | 0.964 |
| O=C(O)CCl | 0.991 |
| CC[C@H](C)[C@H]1O[C@]2(C=C[C@@H]1C)C[C@@H]1C[C@@H](C/C=C(\C)[C@@H](O[C@H]3C[C@H](OC)[C@@H](O[C@H]4C[C@H](OC)[C@@H](NC)[C@H](C)O4)[C@H](C)O3)[C@@H](C)/C=C/C=C3\CO[C@@H]4[C@H](O)C(C)=C[C@@H](C(=O)O1)[C@]34O)O2.O=C(O)c1ccccc1 | 0.264 (active) |
| CON(C)C(=O)Nc1ccc(Cl)c(Cl)c1 | 1 |
| CCCCOC(=O)[C@@H](C)Oc1ccc(Oc2ccc(C#N)cc2F)cc1 | 1 |
| Clc1cc(Cl)c(Cl)c(Cl)c1 | 0.989 |
| CN(C)C(=O)Nc1cccc(C(F)(F)F)c1 | 0.983 |
| CN(C)C(=O)Nc1cccc(OC(=O)NC(C)(C)C)c1 | 1.01 |
| CCOP(=O)(NC(C)C)Oc1ccc(SC)c(C)c1 (stereo unspecified) | 0.982 |

| SMILES | growth AUC |
| --- | --- |
| ClCC(Br)CBr (stereo unspecified) | 0.981 |
| O=[N+]([O-])c1c(Cl)c(Cl)cc(Cl)c1Cl | 1.01 |
| CCS(=O)c1c(C#N)nn(-c2c(Cl)cc(C(F)(F)F)cc2Cl)c1N (stereo unspecified) | 0.996 |
| CNC(=O)Oc1cccc2c1OC(C)(C)C2O (stereo unspecified) | 1.04 |
| CCOP(=O)(SC(C)CC)N1CCSC1=O (stereo unspecified) | 0.977 |
| CCOP(=O)(OCC)ON1C(=O)c2cccc3cccc(c23)C1=O | 0.898 |
| O=C(O)C(F)(F)C(F)(F)C(F)(F)C(F)(F)C(F)(F)C(F)(F)F | 1 |
| O=S1OC[C@@H]2[C@H](CO1)[C@]1(Cl)C(Cl)=C(Cl)[C@@]2(Cl)C1(Cl)Cl (stereo partly specified) | 0.957 and 0.941 |
| O=C(O)c1ccccc1C(=O)Nc1cccc2ccccc12 | 1.02 |
| CCCCN(CCCC)SN(C)C(=O)Oc1cccc2c1OC(C)(C)C2 | 0.975 |
| C[n+]1ccc(-c2cc[n+](C)cc2)cc1.O.[Cl-].[Cl-] | 1 |
| CCC(C)(CC)c1cc(NC(=O)c2c(OC)cccc2OC)on1 | 0.949 |
| CNC(=O)Oc1cc(C)c(SC)c(C)c1 | 1 |
| COC(=O)C(C)(Cl)Cl | 1.01 |
| Cc1cc(Cl)ccc1N=CN(C)C | 0.995 |
| Nc1cc(Cl)cc(Cl)c1 | 1.04 |
| CCCCCCCCCc1ccc(O)cc1 | 0.739 (active) |
| COc1c(Cl)ccc(Cl)c1Cl | 0.985 |
| CC(C)(C)c1cc([N+](=O)[O-])cc([N+](=O)[O-])c1O | 0.742 (active) |
